Source: PubChem
3CLpro inhibitor: SARS-CoV 3CLpro protease inhibition | P0C6X7 | recombinant SARS-CoV 3CLpro, quenched FRET peptide cleavage | inhibition, % at 6 µM | hit rate 0.14% among 290,000 | AID 1706; in the data active means inhibition above about 12%
PriA SSB inh: blocks PriA binding to SSB C-terminal tail; AlphaScreen SSBct-PriA binding, biotinylated peptide; inhibition, % at 33 µM; hit rate 0.6% among 430,000; AID 1272365; in the data active means inhibition mostly above about 37%, no sharp cut-off; inactive means mostly below about 20%
MazEF act: MazEF (E. coli) toxin RNase activation; FAM/BHQ RNA-DNA oligo cleavage fluorescence, 5 h; P0AE70; activation, % at 20 µM; hit rate 0.32% among 350,000; in the data active means activation above about 50%
Target sequence (P0AE70 whole entry, looked up): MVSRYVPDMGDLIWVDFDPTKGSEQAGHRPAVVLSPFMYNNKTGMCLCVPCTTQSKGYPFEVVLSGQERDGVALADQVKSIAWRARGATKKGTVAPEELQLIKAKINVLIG
Yp Topo-I inh: blocks Yersinia pestis topoisomerase I activity | hit rate 0.064% among 360,000 | Y. pestis Topo-I cleavage product accumulation, plate reader | AID 504884 | activity, % at 10 µM; in the data active means activity above about 50%, passing the limit was not always enough
Each line names hits and unclear results; the compound was inactive in the other large screens; ! = a repeat was not active. Rows were chosen to be rich in hits. Some 0.9% of all compounds tested hit in one or more screens of this group.

Cc1c(O)c(CN2CCCCC2)cc2c3c(c(=O)oc12)CCC3	none
CC1CN(C)CCN1CC1CCN(C(=O)c2cnccn2)CC1 (configuration not stated)	none (no result: 3CLpro inhibitor, MazEF act, Yp Topo-I inh)
O=C(/C=C\Nc1ccc2c(c1)OCO2)c1cccs1	none
CCC(SC1=N/C(=C/c2ccccc2)C(=O)N1c1ccccc1)C(=O)Nc1cc(C)on1 (configuration not stated)	none
O=C(NCCc1ccccc1)C(=O)NCC1CCN(Cc2ccccc2)CC1	none (no result: 3CLpro inhibitor, MazEF act, Yp Topo-I inh)
CS(=O)(=O)N(CC(=O)N1CCN(Cc2ccccc2)CC1)c1ccccc1F	PriA SSB inh 52.2
O=C(CN1CC(=O)Oc2ccccc21)OCC(=O)c1cccc(Br)c1	PriA SSB inh 77
Nc1ccc(N(c2ccccc2)c2ccc(N)cc2)cc1	PriA SSB inh 42
O=C(/C=C\Nc1ccc2c(c1)OCO2)c1ccc(Cl)s1	MazEF act 85.8
COc1ccc(/C=C2/N=C(SCC(=O)Nc3cc(C)on3)N(c3ccccc3)C2=O)cc1	MazEF act 70.2
COC(=O)/C=c1/s/c(=C(\C#N)C(=O)NCc2ccco2)n(-c2ccc(C)cc2)c1=O	MazEF act 65.0 (no result: PriA SSB inh)
O=C(Nc1ncn[nH]1)c1ncc(-c2ccc(Cl)cc2)o1	PriA SSB inh 69 (no result: 3CLpro inhibitor, MazEF act, Yp Topo-I inh)
CCN(CC)c1ccc2c(-c3ccc(S(=O)(=O)O)cc3S(=O)(=O)[O-])c3ccc(=[N+](CC)CC)cc-3oc2c1	Yp Topo-I inh active
CCC(NC(=O)c1ccccc1NC(=O)c1ccccc1)C(=O)OC (configuration not stated)	PriA SSB inh 52.0
CC(C)(C)NC(=O)N1CCC(CNC(=O)c2ccc(-c3ccsc3)cc2)CC1	none (no result: 3CLpro inhibitor, MazEF act, Yp Topo-I inh)
COc1ccc(N2CCN(CCNC(=O)c3ccc(OC(C)C)cc3)CC2)cc1	none (no result: 3CLpro inhibitor, MazEF act, Yp Topo-I inh)
Nc1ccc(SCc2nc3cccc4c3n2CCC4)cc1	PriA SSB inh 44
S=C(Nc1ccccc1)Nc1ccccn1	none (no result: 3CLpro inhibitor, PriA SSB inh)
O=C(C1=C(O)C(=O)N(c2nccs2)C1c1ccccc1)c1cc2ccccc2o1 (configuration not stated)	MazEF act 227
Cc1ccc(N2CC(C(=O)NCCn3ccnc3-c3ncccn3)CC2=O)cc1C (configuration not stated)	PriA SSB inh 43 (no result: 3CLpro inhibitor, MazEF act, Yp Topo-I inh)
Cc1cc(C)c2nc(SCC(=O)Nc3cc(C)on3)c(C#N)cc2c1	MazEF act 58.9
CCc1ccc2ncc(C#N)c(N3CCC4(CC3)OCCO4)c2c1	none (no result: 3CLpro inhibitor, MazEF act, Yp Topo-I inh)
CS(=O)(=O)N(CC(=O)N1CCCCC1)Cc1ccccc1	PriA SSB inh 59.1
O=C(C1CCC1)N1CCc2cc(S(=O)(=O)N3CCN(c4ccccn4)CC3)ccc21	Yp Topo-I inh 55.0
CSc1ccc([C@@H](O)CNS(=O)(=O)c2ccccc2F)cc1	none (no result: 3CLpro inhibitor, MazEF act, Yp Topo-I inh)
CCOC(=O)c1cc(NC(=O)C2C3CCC(O3)C2C(=O)O)cc(C(=O)OCC)c1 (configuration not stated)	PriA SSB inh 53.0
CCN(CCCNC(=O)c1[nH]c(C)c(C(C)=O)c1C)c1cccc(C)c1	PriA SSB inh 40.1
CCn1c(O)c(C=NN=Cc2ccccc2)c2ccc(C3=NNC(=O)CC3)cc21	none (no result: 3CLpro inhibitor, MazEF act, Yp Topo-I inh)
O=C(N/N=C/c1c(O)ccc2ccccc12)c1ccc[n+](CCO)c1	none (no result: PriA SSB inh)
CCN1/C(=C2\C(=O)N(c3ccccc3)N=C2C)C=Cc2cc(C)ccc21	none
CCOC(=O)c1cc(NC(=O)C2C3C=CC(O3)C2C(=O)O)cc(C(=O)OCC)c1 (configuration not stated)	none
O=C(Nc1nc(-c2ccc3c(c2)OCCO3)cs1)C1CCCN1S(=O)(=O)c1cccs1 (configuration not stated)	none (no result: 3CLpro inhibitor, MazEF act, Yp Topo-I inh)
CN(C)S(=O)(=O)c1ccc(Cl)c(C(=O)Nc2ccccc2[N+](=O)[O-])c1	none
O=S(=O)(O)c1cccc2c(N=Nc3ccc(O)c4ncccc34)cccc12	PriA SSB inh 61.9
Nc1ccccc1N=Nc1ccccc1N	PriA SSB inh 82.9
Cc1ccc(-n2c(Cc3cccs3)nnc2SCC(=O)Nc2ccc3c(c2)OCO3)cc1	PriA SSB inh 61.6 (no result: 3CLpro inhibitor, MazEF act, Yp Topo-I inh)
CC(=O)N1CCCc2ccc(NC(=O)c3ccc4c(c3)OCO4)cc21	none (no result: 3CLpro inhibitor, MazEF act, Yp Topo-I inh)
COC(CNC(=O)Cc1c(C)noc1C)c1ccccc1Cl (configuration not stated)	none (no result: 3CLpro inhibitor, MazEF act, Yp Topo-I inh)
N#Cc1nccnc1OC1CCN(C(=O)COc2cccc(C(F)(F)F)c2)C1 (configuration not stated)	none (no result: 3CLpro inhibitor, MazEF act, Yp Topo-I inh)
CCOC(=O)CC(=O)CSc1nc2ccc(C)cc2cc1C#N	none
COc1ccc(OC)c(N=Cc2c(O)c3ccccc3oc2=O)c1	MazEF act 78
COc1ccc(C(=O)NNC(=O)Cc2ccc([N+](=O)[O-])cc2)cc1	none
Cc1c(CNS(=O)(=O)c2ccccc2F)sc2nc(-c3ccc(F)cc3)cn12	PriA SSB inh 36 (no result: 3CLpro inhibitor, MazEF act, Yp Topo-I inh)
Cc1ccccc1N=Nc1ccc(O)c2ncccc12	none
Nc1ccc(N=Nc2ccccc2)c2cccnc12	PriA SSB inh 59
CS(=O)(=O)c1ccc(CC(=O)Nc2nnc(Cc3ccc4c(c3)OCCO4)o2)cc1	PriA SSB inh 47.0 (no result: 3CLpro inhibitor, MazEF act, Yp Topo-I inh)
COc1ccc(/C=N/Nc2cc(N3CCCC3)nc(N3CCCC3)n2)cc1	none (no result: PriA SSB inh)
O=C(NCC(c1ccsc1)N1CCCCCC1)c1ccc(-c2ccccc2)cc1 (configuration not stated)	none (no result: 3CLpro inhibitor, MazEF act, Yp Topo-I inh)
CCN1C(=O)/C(=C2\C=Cc3cc(C)ccc3N2CC)OC1=S	MazEF act 114
N#Cc1nc(COc2ccccc2F)oc1N1CCCCCC1	none
O=C(Nc1nc(-c2ccccn2)cs1)C1COc2ccccc2O1 (configuration not stated)	PriA SSB inh 70.5
O=c1[nH]c(=S)ccn1-c1nc(-c2ccccc2)oc1-c1ccccc1	none (no result: 3CLpro inhibitor, MazEF act, Yp Topo-I inh)
COc1ccc(N2CCN(C(=O)c3cc4c(C)nc5ccccc5c4o3)CC2)cc1	none
CS(=O)(=O)c1ccc(CC(=O)Nc2nnc(-c3cc(Cl)sc3Cl)o2)cc1	PriA SSB inh active! (no result: 3CLpro inhibitor, MazEF act, Yp Topo-I inh)
CCn1c(O)c(/C=N/N=C/c2ccccc2)c2ccc(C3=NNC(=O)CC3)cc21	MazEF act 747 (no result: PriA SSB inh)
O=C(C1=C[C@H](c2ccc3c(c2)OCO3)C[C@H](OCc2ccc(CO)cc2)O1)N1CCCCCCC1	PriA SSB inh 41.5
Cc1ccc(S(=O)(=O)N2CCCCC2C(=O)Nc2nc(-c3ccccn3)cs2)cc1 (configuration not stated)	PriA SSB inh 65.5 (no result: 3CLpro inhibitor, MazEF act, Yp Topo-I inh)
Cc1ccc(NC(=S)NN=Cc2ccc([N+](=O)[O-])s2)cc1	PriA SSB inh 61.9 (no result: 3CLpro inhibitor, MazEF act, Yp Topo-I inh)
Cc1nc(P(=O)(c2ccccc2)c2ccccc2)c(N2CCOCC2)o1	none
Cc1ccc2nc(SCC(=O)Nc3ccccc3N3CCOCC3)c(C#N)cc2c1	none
CN(Cc1ccccc1)c1oc(COc2ccccc2F)nc1C#N	PriA SSB inh 51.1
COc1cccc2sc(OC3CN(C(=O)Cn4c(=O)oc5ccccc54)C3)nc12	none (no result: 3CLpro inhibitor, MazEF act, Yp Topo-I inh)
Oc1ccc(-c2cc(-c3ccc(O)cc3)nc(-c3ccccc3)n2)cc1	MazEF act 59.3
COc1ccc(-c2ccc(/C=C3/C(=N)N4C=CSC4=NC3=O)o2)c([N+](=O)[O-])c1	MazEF act 445
NC(=S)NN=Cc1nccc2ccccc12	PriA SSB inh 78.0 (no result: 3CLpro inhibitor)
CCc1ccc2nc(N3C(=O)C(O)=C(C(=O)c4ccco4)C3c3cccs3)sc2c1 (configuration not stated)	MazEF act 79
